# From PubChem
# Mito fusion yeast: inhibitors of mitochondrial division or activators of mitochondrial fusion. S. cerevisiae fusion-defective mutant growth rescue, CellTiterGlo 48 h. Potency, µM (doses to about 46.1 µM), for inactives: top-dose growth rescue (activation), most hits filed as activators. 320,000 tested, 0.23% active; further: % of control where 0% means no effect; nearly all actives have a fitted effect of over 45% in size
#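 Growth-rescue viability read-out: after 48 h at the non-permissive 37C in glycerol/ethanol YPEG, yeast mitochondrial fusion mutants are measured by CellTiterGlo luminescence; compounds (23 nl pinned per well) restoring growth score as division inhibitors or fusion activators.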
# Abeta rescue: compounds reversing amyloid beta toxicity in yeast. Potency, µM (top dose mostly 46.1 µM), most hits filed as activators. 410,000 tested, 0.063% active. yeast expressing A-beta42, growth rescue, OD600, 48 h; response scale: 0% DMSO, 100% iron-clioquinol control. AID 1347071; further: nearly all actives have a fitted effect of over 55% in size
#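 Yeast growth medium received pinned compounds, then yeast cells expressing toxic A-beta were added; plates incubated at 30 C for 48 hr. Growth read as absorbance at 600 nm, normalized to DMSO and equimolar FeCl3 plus clioquinol controls.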
# TDP-43 yeast inh: rescues yeast growth from TDP-43 toxicity; TDP-43 expressing yeast growth rescue, BacTiter-Glo, 24 h; Potency, µM (doses to about 46.1 µM), for the others: at the highest dose growth rescue (activation), usual class: activators; 410,000 tested, 1.8% active; AID 652104; further: % of control where 0% means no effect; nearly all actives have a fitted effect of over 50% in size
#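 Readout is BacTiter-Glo luminescence of cell growth, so inhibitors register as activators. TDP-43-expressing yeast at OD600=0.02 in galactose medium, after raffinose pregrowth to mid-log, were incubated with compound for 24 hr at 30 deg C.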
# aSyn yeast inh: alpha-synuclein toxicity inhibition in yeast; Yeast expressing alpha-synuclein, growth rescue, BacTiter-Glo, 24 h; Potency, µM (top dose mostly 46.1 µM), inactives show at the highest dose growth rescue (activation), actives largely listed as activators; 370,000 tested, 0.14% active; further: % of control where 0% means no effect; nearly all actives have a fitted effect of over 65% in size
#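 Readout is rescue of growth in alpha-synuclein-expressing yeast, so inhibitors of toxicity appear as activators. Growth after 24 hr at 30 deg C in galactose medium is quantified by luminescence.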
# FUS yeast rescue: suppressors of FUS proteinopathy in yeast; 390,000 tested, 0.24% active; AID 1347120; S. cerevisiae FUS-expressing, growth rescue, OD600, 24 h; Potency, µM (series often up to 76.6 µM), most hits filed as activators;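 further: plate controls were DMSO vehicle for no effect and reference control for full effect; nearly all actives have a fitted effect of over 55% in size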
#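 Read-out: OD at 600 nm after 24hr at 30C, reporting rescue of FUS-induced yeast toxicity. Cells at OD 0.005 in galactose (2%) minimal medium; compounds tested in a dilution series; CP55940 titration from 92uM final as control.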
# ERG Ets-DNA blk: blocks human ERG Ets domain binding to DNA; P11308; fluorescence polarization, His-ERG Ets domain / labelled DNA; Potency, µM (titrated, usually from 76.9 µM), inactives show top-dose FP activity, negative = inhibition, hits mostly inhibitors; 370,000 tested, 0.028% active; AID 624246; active means well fitted inhibition curve with a large enough effect in the polarisation, with a control signal flat; inconclusive means small, poorly fitted or top-dose-only effect, or effect the other way, or a change in a side signal; inactive means no such curve, though single readings can be large or run the other way; the % refers to the polarisation;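 further: polarization taken with two DNA probes labelled with fluorescein and Texas red; % of control where 0% means no effect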
# Target sequence (P11308 whole entry, looked up, the tested form may be a part): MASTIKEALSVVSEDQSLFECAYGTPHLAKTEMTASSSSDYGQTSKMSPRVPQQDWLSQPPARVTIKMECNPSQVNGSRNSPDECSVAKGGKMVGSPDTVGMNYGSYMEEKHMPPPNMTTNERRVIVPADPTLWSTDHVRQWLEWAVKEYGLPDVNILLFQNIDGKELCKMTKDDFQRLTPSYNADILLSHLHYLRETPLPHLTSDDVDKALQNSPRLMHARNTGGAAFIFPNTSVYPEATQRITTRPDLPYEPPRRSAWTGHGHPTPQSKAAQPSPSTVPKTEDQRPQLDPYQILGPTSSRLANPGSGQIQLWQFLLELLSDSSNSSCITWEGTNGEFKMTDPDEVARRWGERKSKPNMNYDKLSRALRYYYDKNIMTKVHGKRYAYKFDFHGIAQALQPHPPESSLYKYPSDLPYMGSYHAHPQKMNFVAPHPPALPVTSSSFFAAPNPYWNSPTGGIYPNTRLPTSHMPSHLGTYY
#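 His-tagged ERG Ets domain (1 uM in the protein solution; 300mM KCl, 50mM Tris-HCl, 1mM EDTA, 1mM DTT, pH 7.5) received compound, then a probe mix of 5 nM fluorescein-DNA and 100nM Texas-615-DNA. Fluorescence polarization was read for both dyes.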
# * hit, by the source's call; i = inactive; ? = inconclusive; nt = no result shown; ! = not confirmed by another sample; [ ] = dose if it differs, or a comment. An excerpt weighted towards active compounds, which were near 2.2% of everything screened. Unless noted, the call rests on the fitted dose curve; in most records, active means well fitted curve in the direction sought with a large enough effect; inconclusive means small, poorly fitted or top-dose-only effect, or another doubt; inactive means no such curve, though single readings can be large; an effect the other way counts as inactive or inconclusive. Potency means the concentration at half of the fitted maximal effect.
SMILES,Mito fusion yeast,Abeta rescue,TDP-43 yeast inh,aSyn yeast inh,FUS yeast rescue,ERG Ets-DNA blk
CCn1c(CNC(=O)C23CC4CC(CC(C4)C2)C3)nnc1SCC(=O)Nc1ccccc1,nt,i,15%,nt,?,2%
CCCCOc1cccc(C(=O)NC(=S)Nc2cccnc2)c1,0%,i,25µM*,-1%,nt,-12%
Cc1cc(C(F)(F)F)n(-c2nc(C(=O)Nc3cccnc3)cs2)n1,10%,i,22µM*,9%,i,7%
Cc1ccccc1CSCCNC(=O)CCSc1ccccc1,2%,?,16µM*,18%,i,5%
CCn1nc(C)c(/C=N/NC(=O)c2ccc3c(c2)c(C)c(C)n3Cc2ccccc2)c1C,4%,i,5%,2%,11µM*,8%
CCOc1ccc(CCNC(=O)c2c(C)oc3ncn(CC(C)C)c(=O)c23)cc1,nt,i,20µM*,nt,i,-6%
N#C/C(=C\c1ccc[nH]1)Sc1nc2ccccc2s1,?,i,22µM*,3%,i,-16%
Cc1ccccc1NC(=O)[C@@H]1CCCN1S(=O)(=O)c1cccc2cccnc12,nt,nt,nt,nt,i,nt
CC(=O)Nc1nc(-c2ccc3c(c2)OCO3)cs1,-1%,i,6%,0%,i,0%
CC1CC(=O)c2c(cc3c(-c4c(O)cc(O)c5c(O)c6c(cc45)OC(C)CC6=O)c(O)cc(O)c3c2O)O1 (centres undefined),-6%,i,35µM*,-21%,i,-1%
O=C(C1CCCN(S(=O)(=O)c2cc(Cl)ccc2Cl)C1)N1CCCCCC1 (centres undefined),-11%,i,11µM*,3%,nt,-7%
Cc1cc(C)cc(NC(=O)Cc2c(C(=O)O)c(C)cn2C)c1,nt,i,18%,nt,i,2%
CCc1cc2c(cc3c(=O)n(CC(=O)NC4CCC(C)CC4)ncn32)s1 (centres undefined),nt,i,0%,nt,i,1%
CC(=O)O/N=C1\C(=O)N(Cc2ccc(C)cc2)c2ccccc21,-1%,i,18%,21%,i,12%
O=C(NCCc1ccc(F)cc1)c1ccc(Sc2ccccc2Cl)c([N+](=O)[O-])c1,nt,nt,nt,nt,i,nt
COc1cc(/C=C/C(=O)OCC(=O)NCCC2=CCCCC2)ccc1O,?,i,0%,-3%,i,12%
C(/Oc1ccccc1)=C1\Nn2c(nnc2-c2cc(-c3ccccc3)n[nH]2)S1,nt,nt,nt,5%,nt,nt
Cc1ccc([N+](=O)[O-])cc1S(=O)(=O)N1CCC(C)CC1,1%,i,16µM*,13%,i,16%
CCOc1ccc(CCNC(=O)C2CCN(C(=O)N3CC(CC)Oc4ccccc43)CC2)cc1 (centres undefined),nt,i,5%,nt,i,1%
COc1cc(/C=N/NC(=O)C23CC4CC(CC(C4)C2)C3)cc(Br)c1O,3%,i,2%,-1%,i,-4%
COc1ccc(C2Nc3ccc(NC(C)=O)cc3C(=O)N2Cc2ccccc2)cc1COc1ccc(NC(C)=O)cc1 (centres undefined),nt,nt,nt,3%,nt,nt
COc1ccc2c(c1)OC[C@H]1[C@H]2N2C(=O)c3cc(Cl)ccc3NC(=O)[C@@]2(C)[C@H]1c1ccccc1,-15%,i,4.5µM*,23%,i,-3%
Cc1cc(/C=C2\NC(=S)N(C)C2=O)ccc1N1CCCC1,-7%,i,-9%[0.397 µM],-1%,i,10%
CC(C)(C)OC(=O)N[C@@H](Cc1ccccc1)c1nnc(S(=O)(=O)Cc2cccc(F)c2)o1,3%,i,5µM*,-8%,i,-1%
O=C(C[n+]1cccc2cc(Cl)ccc21)c1ccc2c(c1)CCCC2,nt,nt,nt,1%,nt,nt
SMILES,Mito fusion yeast,Abeta rescue,TDP-43 yeast inh,aSyn yeast inh,FUS yeast rescue,ERG Ets-DNA blk
CCCCOc1ccc(C(=O)Nc2cccc(C)n2)cc1,-4%,i,2.8µM*,-26%,nt,-6%
Cc1cccc(N(C)c2nc3ccccc3c3nnc(C)n23)c1,nt,i,22µM*,nt,i,1%
COC(=O)C(C(=O)OC)c1ccccc1NS(=O)(=O)c1c(C)cc(C)cc1C,nt,i,21%,-24%,i,nt
CN(C)CCNc1nc2sc3c(c2c(=O)n1CCc1ccccc1)CCCCC3,11%,i,17%,-9%,i,-5%
c1ccc(OCCNc2ccn3nc(-c4ccco4)cc3n2)cc1,nt,i,16µM*,-9%,i,nt
Clc1ccc2nc(-c3ccncc3)cc(-c3ccccc3)c2c1,-2%,i,22%,1%,i,-11%
CC1CCc2nc(NC(=O)C3COc4ccccc4O3)sc2C1 (centres undefined),?,?,35µM*,-1%,i,-6%
COc1cccc(NC(=O)c2ccc(CNS(=O)(=O)c3ccc4c(c3)C(C)(C)C(=O)N4C)cc2)c1,nt,i,19%,nt,i,0%
Cc1ccccc1-c1ccc(CN2C(C)C(=O)N(Cc3cn(Cc4ccco4)nn3)CCS2(=O)=O)cc1 (centres undefined),nt,i,35µM*,?,?,nt
O=C(NCCc1ccc(Cl)cc1)C1(c2cccs2)CCOCC1,nt,i,4%,nt,i,-6%
COc1ccc(C2(C)NC(=O)N(Cc3cc(Cl)cc4c3OCOC4)C2=O)cc1OC (centres undefined),-2%,i,-7%,-6%,35µM*,-1%
COc1ccc(/C(N)=N/OC(=O)c2cccc([N+](=O)[O-])c2)cc1,0%,i,-9%,-21%,i,5%
O=C(Nc1ccccc1N1CCCCC1)c1ccc([N+](=O)[O-])o1,5.6µM*,i,16%,-9%,i,-6%
O=C(Nc1ccccc1-c1ccccc1)c1ccc(Br)o1,20%,i,22µM*,-12%,i,4%
Cc1nc(Cl)sc1C(=O)Nc1cccc(Cl)c1,9%,i,14µM*,16%,i,3%
COc1ccc(C(=O)OC(C)C(=O)NC(C)CCc2ccccc2)c(OC)c1 (centres undefined),11µM*,i,-34%,4%,i,3%
c1ccc(-c2nn(Cc3ncco3)c3ccccc23)cc1,nt,nt,nt,nt,i,nt
O=C(COc1ccc(Cl)cc1Cl)NNC(=S)NC(=O)c1ccco1,-13%,?,18µM*,10µM*,i,0%
COc1ccc(-c2sc3cc4c(cc3c2C#CCO)OCO4)cc1,21%,i,3%,-14%,i,12%
CCOC(=O)Cn1c(=NC(=O)CSC(C)=O)sc2cc(F)ccc21,3%,6.3µM*,?,-1%,i,-11%
CN(C(=O)CSc1nc2ccccc2n1Cc1cccc(C(F)(F)F)c1)c1ccccc1,nt,i,21%,nt,i,-7%
